Source: PubChem (Buhrlage Lab, Dana-Farber Cancer Institute and Novartis Institutes for BioMedical Research (Cambridge, Mass))
Shown are actives, neighbours in structure and some others; about 11% of the full set was active somewhere.
USP30 inh = human USP30 deubiquitinase inhibition; Q70CQ3; purified USP30, Ub-rhodamine cleavage fluorescence; inhibition, % at 25 µM; hit rate 5.3% among 47,000; AID 1645860
USP28 inh = blocks human USP28 ubiquitin-rhodamine cleavage; Q96RU2; purified USP28, Ub-rhodamine cleavage fluorescence, 30 min; inhibition, % at 25 µM; hit rate 3% among 47,000; AID 1645857
USP17 block = human USP17-like deubiquitinase inhibition | A8MUK1 | purified USP17, Ub-rhodamine cleavage fluorescence, 3 h | inhibition, % at 50 µM | hit rate 6.5% among 47,000 | AID 1645855
Target sequence (A8MUK1 whole entry, looked up): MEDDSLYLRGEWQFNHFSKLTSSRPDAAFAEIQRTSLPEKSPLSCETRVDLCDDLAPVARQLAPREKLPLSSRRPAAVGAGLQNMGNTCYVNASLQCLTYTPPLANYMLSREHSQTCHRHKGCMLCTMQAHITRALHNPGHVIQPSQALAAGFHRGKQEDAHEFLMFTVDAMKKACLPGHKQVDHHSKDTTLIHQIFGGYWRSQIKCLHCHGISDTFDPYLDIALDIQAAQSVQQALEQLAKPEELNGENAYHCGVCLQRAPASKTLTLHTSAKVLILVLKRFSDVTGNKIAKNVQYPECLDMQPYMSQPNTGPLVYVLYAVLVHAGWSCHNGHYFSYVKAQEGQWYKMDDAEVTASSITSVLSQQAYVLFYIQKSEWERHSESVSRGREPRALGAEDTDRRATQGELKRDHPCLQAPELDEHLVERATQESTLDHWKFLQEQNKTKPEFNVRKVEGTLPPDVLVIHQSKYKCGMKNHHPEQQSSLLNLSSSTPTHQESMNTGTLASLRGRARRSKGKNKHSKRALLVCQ
Each line names hits and unclear results; the compound was inactive in the other large screens. Cut-off read from the data, not from the text of the source: active = inhibition above about 30%; inactive = the rest.

COc1ccc(Cl)cc1NC(=O)C1[C@@H]2C(=O)N(Cc3ccc4c(c3)OCO4)C(=O)[C@@H]2[C@H]2c3ccccc3C=CN12 (stereo partly specified)	USP28 inh 45.2
COc1ccc(C(C(=O)NC2CCCCC2)N(Cc2ccc3c(c2)OCO3)C(=O)CCCC(=O)Nc2ccccn2)cc1 (stereo unspecified)	none
CCc1nc2cc3c(cc2n1CC(=O)NC1CCCCC1)OCCO3	none
O=C(O)C(Cc1c[nH]c(=O)s1)c1ccc([N+](=O)[O-])cc1 (stereo unspecified)	none
CCn1ccc2c(cc(C(=O)Nc3cccc(OC)c3)n2C)c1=O	USP28 inh 83
COCCn1ccc2nc(C)c(C(=O)Nc3ccc(OC)cc3)cc2c1=O	none
O=C(CSc1ncnc2c1c(-c1ccccc1)cn2-c1cccc(F)c1)c1ccccc1	none
Cc1cccc(CN2C(=O)N(Cc3ccccc3)S(=O)(=O)c3ccccc32)c1	USP30 inh 34
COc1cccc(CNC(=O)c2[nH]nc3c2CCc2ccccc2-3)c1	none
CN1C(=O)[C@H]2CN(c3ncccn3)C[C@H]2C12CCN(C(=O)NCc1ccccc1)CC2	none
CCOc1nc2cccnc2n(CC(=O)Nc2ccccc2CC)c1=O	none
Cc1ncc(CN2CCC3(CC2)CN(S(C)(=O)=O)Cc2ccccc2O3)cn1	none
CN(C)c1ncc(-c2cc(C(=O)NC3CC3)n(CC3CC3)c2)cn1	none
O=C(Nc1cccc(Cl)c1)N1CCC(c2nc(-c3cccnc3)no2)CC1	none
Cc1nc2cc(N3CC(C(=O)Nc4ccc(F)cc4)CC3=O)ccc2o1 (stereo unspecified)	none
Cc1ccc(-c2cc(=O)n(CC(=O)Nc3ccc(C(C)C)cc3)cn2)cc1	USP30 inh 47.7, USP17 block 38.0
Cc1nc(-c2noc(-c3ccncc3)n2)cn1CC(=O)N1CCN(c2ccc(F)cc2)CC1	USP30 inh 62
O=C(CNC(=O)c1cc2ccccc2o1)Nc1ccc(Cl)c(C(F)(F)F)c1	none
O=C(c1cc(C2CCCCC2)no1)N1C[C@@H](O)[C@H](N2CCOCC2)C1	none
CC(NC(=O)CNC(=O)c1ccc2c(c1)OCO2)c1cc2ccccc2o1 (stereo unspecified)	USP17 block 42
CCc1nc(N2CCCC2)c2oc3ccccc3c2n1	none
CC(=O)N1C[C@H](c2ccccc2)[C@H]2CN(C(=O)c3ncccc3O)CC[C@H]21	none
COc1ccc(C2CCN(S(C)(=O)=O)CC2)cc1	none
N#C/C(=C\c1cccc(Oc2ncccn2)c1)c1ccc2c(c1)OCO2	USP17 block 30.4 (no result: USP30 inh, USP28 inh)
Cc1ccccc1NC(=O)CSc1nc(-c2ccccc2)nc2c1COC(C)(C)C2	none
O=C(CCc1nnc2n(Cc3ccccc3Cl)c(=O)c3ccccc3n12)N1CCN(c2ccccn2)CC1	none
COc1ccc(C)cc1NC(=O)COC(=O)CCCc1c[nH]c2ccccc12	none
Cc1cccc(CNC(=O)C2CCCN(S(=O)(=O)N3CCCCC3)C2)c1 (stereo unspecified)	none (no result: USP17 block)
Cc1cccc(C(=O)Nc2ccc(N3CCCCC3)c(NC(=O)Nc3ccccc3Cl)c2)c1	none
O=c1c(-c2ccc(O)cc2)coc2cc(O)cc(O)c12	none
Cc1noc(-c2cc(=O)n(CC(=O)Nc3ccccc3C)c3ccccc23)n1	USP17 block 45
COc1ccc(S(=O)(=O)N(C)C2(C)CCS(=O)(=O)C2)cc1 (stereo unspecified)	none
O=C(Nc1cc(Cl)cc(Cl)c1)c1csnn1	USP17 block 58
Cc1ccc2c(c1)c(=O)cc(C(F)(F)F)n2C[C@H]1CCCN1S(C)(=O)=O	none
COc1ccc(CCNC(=O)Cn2c(-c3cscn3)nc3ccccc32)cc1	none
CCc1ccc(C(CC(=O)Nc2ccc3c(c2)OCO3)NC(=O)C(F)(F)F)cc1 (stereo unspecified)	none
Nc1ncc(-c2ccccc2F)c(C2CCCCN2C(=O)c2ccn[nH]2)n1 (stereo unspecified)	none
Cc1ccc(NC(=O)CSc2nnc(-c3cnccn3)n2Cc2ccco2)cc1	USP17 block 53 (no result: USP30 inh, USP28 inh)
CCOc1c(C)cc(S(=O)(=O)Nc2ccc3c(c2)N(C(C)=O)CC3)cc1C	USP17 block 68 (no result: USP30 inh, USP28 inh)
CCc1noc(CN2CCCC2Cn2nc(C)cc2C)n1 (stereo unspecified)	none (no result: USP30 inh, USP28 inh)
COc1cc(CNc2ccc(Cl)c(-c3nc4ncccc4o3)c2)ccc1OCC(N)=O	none
Cc1ccc(-n2nc(C)c3c2NC(=O)CC3C(=O)c2cc3ccccc3o2)cc1C (stereo unspecified)	USP17 block 74
O=C(c1ccnnc1)N1CC[C@@H]2CN(Cc3ccc(Cl)cc3)S(=O)(=O)[C@@H]2CC1	none
CCOC(=O)C1CCN(c2nc(CC)nc3c2oc2ccccc23)CC1	none (no result: USP30 inh, USP28 inh)
O=C(Nc1cccc(Cl)c1)C1Cn2ccnc2C2(CCN(C(=O)C3CCC3)CC2)O1 (stereo unspecified)	none
COc1ccc(NC(=O)CN2C(=O)CSc3ncccc32)cc1	none (no result: USP17 block)
COc1ccccc1-c1nc(C#N)c(N2CCN(C(=O)c3ccccc3)CC2)o1	USP30 inh 47
Cc1noc(-c2cc(=O)n(CC(=O)NCc3ccccc3F)c3ccccc23)n1	USP30 inh 46, USP17 block 58
Fc1ccccc1CN1CCN(Cc2cccnc2)CC1	none
O=C(O)CC1(CC(=O)NCc2ccc(C(F)(F)F)cc2)CCCCC1	USP30 inh 32.0
CC(C)=CCOc1ccc(C[C@H]2NC(=O)[C@@H](C)NC(=O)[C@@H](Cc3ccc(O)cc3)NC(=O)CNC(=O)[C@H](C)NC(=O)[C@H](Cc3ccccc3)OC2=O)cc1	none
c1csc(-c2nc(NC3CCCCC3)c3ccccc3n2)c1	none
Cc1cnc(C(=O)N2CCCC(c3ncc(Cc4cccc(F)c4)o3)C2)cn1 (stereo unspecified)	none
COc1ccccc1OCC(=O)Nc1cccc2ccc(C)nc12	USP30 inh 34, USP17 block 47
O=C(Nc1ccc2c(c1)N(C(=O)C1CCCC1)CC2)c1c(F)cccc1F	USP28 inh 93, USP17 block 32
O=C(CCc1nnc2n(Cc3ccccc3)c(=O)c3ccccc3n12)N1CCCC1	none
COC(=O)CCC(c1ncc(C(F)(F)F)cc1Cl)S(=O)(=O)c1ccccc1 (stereo unspecified)	USP30 inh 58, USP17 block 44
Cc1cc(NC(=O)c2cc(-c3ccccn3)n[nH]2)ccc1Br	none
Cc1ccc(-c2c(C(=O)OC(C)C)c(C)nc3sc4c(c23)CCC4)cc1	none
Cc1c(C(=O)NC2CCC(C)CC2)nnn1-c1cccc2c1CCN(S(C)(=O)=O)C2 (stereo unspecified)	none
O=C(NCCc1nc2ccccc2n1CCCOc1ccccc1Cl)C1CCCCC1	USP30 inh 79.1, USP17 block 82.7
CC1(C)Cc2nc3ncn(Cc4ccc(Cl)cc4)c(=O)c3cc2CO1	none
Cc1occc1-c1nnc(SCC(=O)Nc2ccc3[nH]c(=O)[nH]c3c2)n1C	USP17 block 45
Cc1c(OCc2ccccc2)noc1C1CCN(C(=O)NC2CCOCC2)CC1	USP28 inh 36
OC(c1ccccn1)c1c[nH]c2ccccc12 (stereo unspecified)	none
CCOC(=O)[C@@H]1CN(C(=O)COC(C)=O)[C@H]2c3cccc(C)c3O[C@@H]12	none
O=C(Cn1cnc(-c2ccccc2)cc1=O)Nc1ccc(Oc2ccccc2)cc1	none
CC(C)(C)c1cc(C(=O)N2CCC(c3cnccn3)CC2)n[nH]1	none
